Compound activity (PubChem)
A selection: hits, their analogues and other compounds. The true share with any hit is near 8.1%.
SW480 rerep: A quantitative high throughput screen for small molecules that induce DNA re-replication in SW480 colon adenocarcinoma cells; 340,000 tested, 1.8% active; Potency, µM (highest dose often 46.1 µM), hits mostly activators; SW480 DNA re-replication, Hoechst DNA content imaging, 48 h; note: nearly all actives have a fitted effect of over 55% in size
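250 cells/well; 23 nL cpd via pin tool; 48 hr, 37 C, 5% CO2; Hoechst 40 min; imager read of total nuclear intensity, ex 405/em 500-530 nm.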
KB-3-1 tox: qHTS assay for MDR1-selective chemotherapeutics: Primary screen using the parental adenocarcinoma cell KB-3-1 | KB-3-1 viability, CellTiter-Glo ATP luminescence, 72 h | Potency, µM (series often up to 46.1 µM), most hits filed as cytotoxic | 400,000 tested, 1.4% active | AID 1347075, 2019; note: nearly all actives have a fitted effect of over 60% in size
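Parental KB-3-1 adenocarcinoma cells in phenol-red-free DMEM with 10% FBS were pin-treated with compounds at several concentrations, incubated 72 h at 37 °C, and viability read by CellTiter-Glo luminescence; concentration-effect curves were fitted after normalization.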
MCF10A rereplic: A quantitative high throughput screen for small molecules that induce DNA re-replication in MCF 10a normal breast cells | MCF 10A DNA re-replication, Hoechst nuclear intensity, 48 h | Potency, µM (top dose mostly 46.1 µM), hits mostly activators | 350,000 tested, 2.9% active; note: nearly all actives have a fitted effect of over 50% in size
KB-V1 cytotox: qHTS assay for MDR1-selective chemotherapeutics: Primary screen using the drug-selected MDR subline cells KB-V1; KB-V1 MDR cells viability, CellTiter-Glo, 72 h; Potency, µM (series often up to 46.1 µM), most hits filed as cytotoxic; 400,000 tested, 3.4% active; AID 1347076, 2019; note: nearly all actives have a fitted effect of over 60% in size
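Readout: CellTiter-Glo luminescence, 10 min after addition. Cells: KB-V1 MDR subline, 72 h at 37 degrees C with compound. Analysis: corrected, normalized data fitted to concentration-effect curves.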
ELG1 DNA repair: qHTS screen for small molecules that inhibit ELG1-dependent DNA repair in human embryonic kidney (HEK293T) cells expressing luciferase-tagged ELG1 | Potency, µM (doses to about 46.1 µM), usual class: inhibitors | 330,000 tested, 2.3% active | HEK293T ELG1-luciferase reporter, luminescence, 16 h; DNA damage induced by 5-fluorouridine; note: nearly all actives have a fitted effect of over 55% in size
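Quantitative HTS, concentration-response format. 2,000 cells/well co-treated with 5-fluorouridine and compound, 16 hr in 5% CO2 at 37 °C; ONE-Glo luminescence read after 30 min.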
Numbers stand for hits; 0 = inactive; ? = inconclusive; - = not tested or not shown; ! = repeats disagree; [ ] = remark or other dose. Calls come from the whole dose curve; as a rule, active = well fitted curve in the direction sought with a large enough effect; inconclusive = small, poorly fitted or top-dose-only effect, or another doubt; inactive = no such curve, though single readings can be large; an effect the other way counts as inactive or inconclusive.

SMILES	SW480 rerep	KB-3-1 tox	MCF10A rereplic	KB-V1 cytotox	ELG1 DNA repair
Cc1c2c(n3c(nc4ccccc43)c1C#N)N(c1ccccc1)CC2	0	-	0	-	0
O=C(c1cc(-c2ccco2)on1)N1CCN(C(c2ccccc2)c2ccccc2)CC1	4µM	0	?	0	0
O=C(NCCCN1CCOCC1)c1sc2cc([N+](=O)[O-])ccc2c1Cl	0	0	0	0	0
CC(C)OC(=O)CSc1nnc(CNc2ccc(Cl)cc2)n1C	0	0	0	0	0
COC(=O)c1ccccc1C(=O)c1c(C)cc(C)cc1C	-	-	-	0	-
Cc1nc2ncnn2c(N2CCCC(C(=O)Nc3ccc4c(c3)CCC4)C2)c1C (stereo unspecified)	0	?	0	?	17.8µM
Cc1nn(C)c(C)c1/C=C/C(=O)O	0	0	0	0	0
Cc1cccc(NC(=S)N=Nc2c(O)[nH]c3ccccc23)c1	?	0	6.5µM	0	0
O=C(c1ccc(Cl)c(S(=O)(=O)N2CCOCC2)c1)N1CCc2ccccc2C1	0	21µM	0	3.7µM	?
CC[C@]12C(=O)N(C)C[C@H]([C@@H]3C(=O)N(Cc4ccccc4)C(=O)[C@@H]31)N2C(=O)c1ccc(F)cc1	0	0	0	0	-
C/C(=N\NC(=O)Cn1c(C)nc2ccccc21)c1cccs1	0	0	0	15µM	0
CCOC(=O)c1c(Nc2ccccc2OCCOC)n[nH]c1C	0	0	0	0	21µM
COc1ccc(CCC(C)NC(=O)Cc2ccc(OC)c(OC)c2)c(OC)c1 (stereo unspecified)	0	0	0	0	18.3µM
CCCNC(=O)Nc1cc(S(=O)(=O)CC)ccc1O	0	0	0	0	0
C/C(=N\NC(=O)c1ccccc1Cl)c1ccccn1	?	?	?	0	?
COc1cccc(N2CCN(C(=S)Nc3cc(C)cc(C)c3)CC2)c1	?	0	11µM	?	0
CCCCCc1ccc(-c2ccc(=O)[nH]n2)cc1	0	6.51µM	0	5.17µM	?
CC(=O)N/C(=C\c1ccccc1)C(=O)OCC(=O)N(C)C1CCCCC1	?	0	0	16µM	0
O=C(NCc1ccncc1)[C@@H]1CCCN1C(=O)[C@@H]1CCCN1C(=O)c1cccc2ccccc12	-	0	-	0	-
CCC(CC)C(=O)N(CCc1ccc(OC)cc1)Cc1nc2ccccc2c(=O)[nH]1	20.6µM	0	23.1µM	?	23.1µM
Cc1ccc(SCc2nc3ccccc3n2CC(=O)Nc2ccc(Cl)cc2)cc1	0	0	?	0	7.3µM
O=C(NCc1ccccn1)c1ccc(Cl)cc1Cl	0	0	0	?	?
CN(CC#CC1(O)c2ccccc2-c2ccccc21)Cc1ccccc1	0	0	0	8.2µM	0
Cc1cc(N2CCN(C(c3ccccc3)c3ccc(Cl)cc3)CC2)n2ncnc2n1 (stereo unspecified)	0	0	?	0	0
Cc1ccc(NC(=O)N(CCCN2CCOCC2)Cc2cc3cc4c(cc3[nH]c2=O)OCO4)cc1	0	0	0	0	0
SMILES	SW480 rerep	KB-3-1 tox	MCF10A rereplic	KB-V1 cytotox	ELG1 DNA repair
CCCCn1c(N)c(N(CCOC)C(=O)c2cc3c(s2)CCC(C)C3)c(=O)[nH]c1=O (stereo unspecified)	0	0	0	0	0
COc1ccc(C2C(C#N)=C(N)Oc3c2ccc2cccnc32)cc1OC (stereo unspecified)	1.64µM	2.59µM	4.61µM	0	0
CC(Oc1ccc(Cl)cc1Cl)C(=O)Nc1ccncc1 (stereo unspecified)	0[9.22 µM]	0	?	9.2µM	5.8µM
CCCc1cc(=O)oc2cc(C)cc(OCC(=O)Nc3cccnc3)c12	23.1µM	0	0	0	0
COc1ccccc1C(=O)Nc1ccc2c(c1)nc(CCNC(=O)c1ccco1)n2C	5.17µM	1.64µM	?	?	0
Cc1cc(-c2ccccc2)nc(N/N=C/c2ccc([N+](=O)[O-])cc2)n1	0	0	0	23µM	13µM
O=C(C[C@@H]1C/C=C\C[C@H](NC(=O)OCC2c3ccccc3-c3ccccc32)C(=O)OC[C@H]2CCCN2C1=O)N[C@@H](CO)Cc1ccccc1	0[9.22 µM]	0	0	?	15µM
Cc1cc(C)c2nc(N(CCN(C)C)C(=O)c3ccc4ccccc4c3)sc2c1	0	0	0	?	0
O=C(Cc1ccc(Cl)cc1)Nc1ccc(N2CCN(C(=O)c3ccco3)CC2)c(Cl)c1	0	?	?	?	13µM
COc1cccc2cc(C(=O)NCCC3=CCCCC3)c(=O)oc12	0	0	0	0	0
CCOC(=O)Cn1cc(/C=C/[N+](=O)[O-])c2ccccc21	20.6µM	0	?	?	0
COc1cc(Cl)nn(-c2ccccc2)c1=O	0	0	0	0	0
CCC(C)NC(=O)c1nn(Cc2ccccc2)c(=O)c2ccccc12 (stereo unspecified)	0	0	?	0	0
CC1CCc2c(sc(NC(=O)c3ccccc3C(=O)O)c2C#N)C1 (stereo unspecified)	?	0	0	0	?
O=C(COc1ccc([N+](=O)[O-])cc1)N1CCN(c2nnc(-c3ccccc3)c3ccccc23)CC1	0	0	0	0	0
Cn1c(-c2ccccc2)cc2c3no[n+]([O-])c3ccc21	3.7µM	3.7µM	?	?	0
O=S1(=O)CCN2C(=N1)Sc1c2ccc2c1CCCC2	0	0	0	4.61µM	?
COc1cccc2cc(C(=O)N3CCc4ccccc4C3)c(=O)oc12	0	0	0	0	?
CO/N=C/c1ccc(N2CCN(C(=O)c3cccc(C(F)(F)F)c3)CC2)c([N+](=O)[O-])c1	?	?	0	10.3µM	?
COc1ccccc1CNC(=O)C(Cc1c[nH]c2ccccc12)NC(=O)OCc1ccccc1 (stereo unspecified)	0	?	0	18µM	?
COc1ccc(CCNc2nc(-c3ccccn3)cs2)cc1OC	0	0	0	0	18µM
O=C(c1cc(-n2cnnc2)ccc1Cl)N1CCN(c2nc(-c3ccccc3)cs2)CC1	0	21µM	0	0	0
COc1ccc(NCc2nc3ccccc3n2CCOc2ccc(C)cc2)cc1	0	?	21µM	?	?
Cc1cccc(N2CCN(C(=S)Nc3ccc4nc(N5CCOCC5)cc(C)c4c3)CC2C)c1 (stereo unspecified)	?	0	12µM	0	0
O=[N+]([O-])c1ccc(S(=O)(=O)CC(CN2CCCCC2)N2CCCCC2)cc1 (stereo unspecified)	0	0	0	?	?
CCOC(=O)c1cccc(Nc2ncnc3ccccc23)c1	0	0	0	12µM	0
CN(C)c1ccc(C(C[N+](=O)[O-])c2c(N)n(C)c(=O)n(C)c2=O)c(F)c1C#N (stereo unspecified)	?	?	3.66µM	0	0
CCN(CC)c1c([N+](=O)[O-])c(=O)n(C)c2ccccc12	?	0	0	?	0
O=C(C1=C[C@H](c2csc3ccccc23)C[C@H](OCc2ccc(CO)cc2)O1)N1CCN(Cc2ccc3c(c2)OCO3)CC1	0[9.22 µM]	0	23.1µM	0	?
CC(=O)N1CCN(C(=O)c2ccc(S(=O)(=O)Nc3ccccc3C)cc2)CC1	0	0	0	0	0
